Tests used:
Test in all cases: SPOT peptide array binding signal intensity (averaged, normalized) (arbitrary units (background-subtracted, floor 0; scale differs between SH3 domains)); higher = stronger binding of the SH3 domain to the peptide
[1] = target: AgAbp1
Method in brief: (§1)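 Spot intensities were captured after detection with anti-GST antibody, an HRP-linked anti-mouse secondary and luminol, and quantified with Genespotter. The probes were GST-fused SH3 domains from four yeast species, produced in E. coli BL21(DE3), purified on glutathione Sepharose and incubated at 10 μg/ml overnight at 4°C on cellulose-bound synthetic 15-mer peptides with cysteines replaced by serines. Binding signal is the normalized, background-subtracted spot intensity averaged over replicates, and its arbitrary units differ between domains.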

[2] = target: AgBbc1
Method in brief: as §1

[3] = target: AgBem1-D1
Method in brief: as §1

[4] = target: AgBzz1-D1
Method in brief: as §1

[5] = target: AgBzz1-D2
Method in brief: as §1

[6] = target: AgCyk3
Method in brief: as §1

[7] = target: AgFus1
Method in brief: as §1

[8] = target: AgHof1
Method in brief: as §1

[9] = target: AgHse1
Method in brief: as §1

[10] = target: AgLsb1
Method in brief: as §1

[11] = target: AgLsb4
Method in brief: as §1

[12] = target: AgMyo5
Method in brief: as §1

[13] = target: AgNbp2
Method in brief: as §1

[14] = target: AgRvs167
Method in brief: as §1

[15] = target: AgSho1
Method in brief: as §1

[16] = target: AgSla1-D1-D2
Method in brief: as §1

[17] = target: AgSla1-D3
Method in brief: as §1

[18] = target: CaAbp1-D1
Method in brief: as §1

[19] = target: CaAbp1-D2
Method in brief: as §1

[20] = target: CaBbc1
Method in brief: as §1

[21] = target: CaBem1-D1
Method in brief: as §1

[22] = target: CaBzz1-D1
Method in brief: as §1

[23] = target: CaBzz1-D2
Method in brief: as §1

[24] = target: CaCyk3
Method in brief: as §1

[25] = target: CaFus1
Method in brief: as §1

[26] = target: CaHof1
Method in brief: as §1

[27] = target: CaHse1
Method in brief: as §1

[28] = target: CaLsb1
Method in brief: as §1

[29] = target: CaLsb4
Method in brief: as §1

[30] = target: CaMyo5
Method in brief: as §1

[31] = target: CaNbp2
Method in brief: as §1

[32] = target: CaRvs167
Method in brief: as §1

[33] = target: CaRvs167-3
Method in brief: as §1

[34] = target: CaSho1
Method in brief: as §1

[35] = target: CaSla1-D1-D2
Method in brief: as §1

[36] = target: CaSla1-D3
Method in brief: as §1

[37] = target: ScAbp1
Method in brief: as §1

VQQDSLPKLPFRSWG
SPOT peptide array binding signal intensity [1]: 9.5
SPOT peptide array binding signal intensity [2]: 38.2
SPOT peptide array binding signal intensity [3]: 3.5
SPOT peptide array binding signal intensity [4]: 68.5
SPOT peptide array binding signal intensity [5]: 5.5
SPOT peptide array binding signal intensity [6]: 29
SPOT peptide array binding signal intensity [7]: ≤ 0
SPOT peptide array binding signal intensity [8]: 368
SPOT peptide array binding signal intensity [9]: 1
SPOT peptide array binding signal intensity [10]: 295
SPOT peptide array binding signal intensity [11]: 3220
SPOT peptide array binding signal intensity [12]: ≤ 0
SPOT peptide array binding signal intensity [13]: ≤ 0
SPOT peptide array binding signal intensity [14]: 83.3
SPOT peptide array binding signal intensity [15]: 20
SPOT peptide array binding signal intensity [16]: ≤ 0
SPOT peptide array binding signal intensity [17]: ≤ 0
SPOT peptide array binding signal intensity [18]: 16
SPOT peptide array binding signal intensity [19]: 13
SPOT peptide array binding signal intensity [20]: 220
SPOT peptide array binding signal intensity [21]: ≤ 0
SPOT peptide array binding signal intensity [22]: 53
SPOT peptide array binding signal intensity [23]: 27.5
SPOT peptide array binding signal intensity [24]: 8
SPOT peptide array binding signal intensity [25]: 24
SPOT peptide array binding signal intensity [26]: 4
SPOT peptide array binding signal intensity [27]: 9.25
SPOT peptide array binding signal intensity [28]: ≤ 0
SPOT peptide array binding signal intensity [29]: 6890
SPOT peptide array binding signal intensity [30]: 0.5
SPOT peptide array binding signal intensity [31]: 14.5
SPOT peptide array binding signal intensity [32]: 1260
SPOT peptide array binding signal intensity [33]: 8.5
SPOT peptide array binding signal intensity [34]: 27
SPOT peptide array binding signal intensity [35]: 14
SPOT peptide array binding signal intensity [36]: 1.5
SPOT peptide array binding signal intensity [37]: 6.5

— the supplement of paper PMC4466140
